Screening data deposited in PubChem BioAssay by ICCB-Longwood Screening Facility, Harvard Medical School.
Only a selection was taken, and hits are over-represented in it overall.
Choline anaer gr = choline-fed anaerobic bacterial growth inhibition. 55,000 compounds, 0.2% hits. Gram-negative bacterium anaerobic choline minimal medium, absorbance growth; stronger effect = lower value. calls only. AID 1963822; call rule not given here
* marks the source's active call; other numbers are inactive results; ! = not active in a repeat.

`CCOc1cccc(C2Nc3ccccc3-n3cc4c(=O)n(C)c(=O)n(C)c4c32)c1O` (centres undefined) gave Choline anaer gr inactive.
Screening Cc1cc(-c2cc(S(=O)(=O)NC3CCCC3)c(C)s2)on1 returned Choline anaer gr inactive.
For CC/C=C\C/C=C\C/C=C\C/C=C\C/C=C\CCCCCC(=O)O the results were Choline anaer gr inactive.
For COC(=O)c1ccc(C(=O)Nc2sc3c(c2-c2nc4ccccc4s2)CCN(C(C)C)C3)cc1 the results were Choline anaer gr inactive.
`COCCCNC(=O)c1cc(-c2ccc(C)cc2)nc2n[nH]c(-c3ccc(C)cc3)c12` gave Choline anaer gr inactive.
For CCOc1ccc(-c2nc(CN3CCN(C(=O)Nc4cc(C)ccc4C)CC3)c(C)o2)cc1 the results were Choline anaer gr inactive.
`CC(C)c1nnc(-c2ccc(S(=O)(=O)N3CCN(C(C)C)CC3)o2)o1` gave Choline anaer gr inactive.
`Cc1nc(CN2C(=O)COc3ccc(S(=O)(=O)N4CCCCC4)cc32)no1` gave Choline anaer gr inactive.
Screening CCc1ccc(NC(=O)N2CC=C(c3c[nH]c4ccccc34)CC2)cc1 returned Choline anaer gr inactive.
`O=C(NCCN1CCCC1)c1ccc(NC(=O)N2CCCCc3ccccc32)cc1` gave Choline anaer gr inactive.
CCN1CCN(C(=O)c2cc(=O)n(CC)c3c2c(=O)n(CC)c(=O)n3C)CC1 was read as Choline anaer gr inactive.
Screening Cc1c(-c2nc(-c3ccccc3)no2)nnn1-c1cc(F)ccc1F returned Choline anaer gr inactive.
For Cc1ccc(S(=O)(=O)C=CC#N)cc1 the results were Choline anaer gr inactive.
For CC/C=C\C/C=C\C/C=C\C/C=C\C/C=C\CCCC(=O)O the results were Choline anaer gr active.
Screening O=C(NCC1CCCO1)c1ccccc1OCc1nc(-c2ccccc2)no1 (centres undefined) returned Choline anaer gr inactive.
For CCSc1nn(CC(=O)Nc2cc(Cl)ccc2OC)c(N)c1S(=O)(=O)c1ccc(C)cc1 the results were Choline anaer gr inactive.
Screening COC(=O)c1ccccc1NC(=O)Cn1c(=O)c(CNc2ccccc2)cc2ccc(OC)cc21 returned Choline anaer gr inactive.
Screening O=C(O)CCC/C=C/C[C@@H]1[C@@H](/C=C/[C@@H](O)COc2cccc(C(F)(F)F)c2)[C@H](O)C[C@@H]1O returned Choline anaer gr inactive.
COc1ccc(-c2nn3c(CSc4ccccc4)nnc3s2)cc1 was read as Choline anaer gr inactive.
CN1CCCN(c2ccc(NC(=O)c3ccccc3Cl)c(C(=O)O)c2)CC1 was read as Choline anaer gr inactive.
For CCc1onc(C)c1C1CCCN1C(=O)c1cc(C2CC2)on1 (centres undefined) the results were Choline anaer gr inactive.
For CCc1ccc(NC(=O)Nc2c(-c3ccccc3)[nH]c3ccccc23)cc1 the results were Choline anaer gr active.
Screening CC(C)c1ccc(-c2noc(SCC(=O)NCC3CCCO3)n2)cc1 (centres undefined) returned Choline anaer gr active.
For CNc1ncnc2c1ncn2C1OC(CO)C(O)C1O (centres undefined) the results were Choline anaer gr inactive.
`c1ccc(N2CCN(c3ncnc4c3CCC4)CC2)nc1` gave Choline anaer gr inactive.
For Cc1ccc(CNC(=O)CCn2cnc3onc(-c4cccc(F)c4)c3c2=O)cc1 the results were Choline anaer gr inactive.
For CCCN1CCN(c2ccc(NC(=O)c3ccccc3Cl)c(C(=O)O)c2)CC1 the results were Choline anaer gr inactive.
`O=C(CC1CC1)N1CCCN(Cc2noc(-c3ccccc3)n2)CC1` gave Choline anaer gr active.
`COc1ccc(CNc2ccc(C(=O)N3CCc4ccccc43)nn2)cc1` gave Choline anaer gr active.
COCCNC(=O)N1CCN(S(=O)(=O)c2ccc3c(c2)NC(=O)C(C)O3)CC1 (centres undefined) was read as Choline anaer gr inactive.
`Cc1sc2cc(C(=O)N3CCC4(CC3)OCCO4)[nH]c2c1CN1CCCCC1` gave Choline anaer gr inactive.
CC(C)=CCC/C(C)=C/CC/C(C)=C/CSCC(=O)O was read as Choline anaer gr active.
`CN1CCc2c(sc(NC(=O)CN3C(=O)c4ccccc4C3=O)c2-c2nc3ccccc3s2)C1` gave Choline anaer gr inactive.
`CC1CCN(c2ccc(NC(=O)c3ccccc3Cl)c(C(=O)O)c2)CC1` gave Choline anaer gr active.
For Cc1c(C)n(C)c2ccc(C(=O)NCCc3ccccc3)cc12 the results were Choline anaer gr inactive.
Screening COc1ccc(NC(=O)Nc2c(-c3cccnc3)[nH]c3ccccc23)cc1 returned Choline anaer gr inactive.
CCc1cc(Cl)c(OC)c(C(=O)NCC2CCCN2CC)c1O (centres undefined) was read as Choline anaer gr inactive.
Screening COc1ccccc1-c1cc(C(=O)N2CCCN(c3ccc(=O)n(-c4ccc(C)c(C)c4)n3)CC2)[nH]n1 returned Choline anaer gr inactive.
`Cn1c(=O)c2cn3c(c2n(C)c1=O)C(c1ccc(O)c(O)c1)Nc1ccccc1-3` (centres undefined) gave Choline anaer gr inactive.
OCC1O[C@H]([S-])[C@@H](O)C(O)[C@@H]1O.[Au+] (some centres undefined) was read as Choline anaer gr active.
Cc1onc(-c2ccccc2Cl)c1C(=O)N[C@@H]1C(=O)N2[C@@H]1SC(C)(C)[C@@H]2C(=O)O was read as Choline anaer gr active.
`CCCCC[C@H](O)/C=C/[C@H]1[C@H](O)CC(=O)[C@H]1CCCCCCC(=O)O` gave Choline anaer gr inactive.
`NC[C@@H]1O[C@H](c2ccccc2)Cc2c1ccc(O)c2O` gave Choline anaer gr inactive.
For Cc1ccc(C)c(N2C(=O)c3cc4ccsc4n3CC2(C)C(=O)NC2CCCCC2)c1 (centres undefined) the results were Choline anaer gr inactive.
Screening Cc1cccc(N2CCN(c3ccc(NC(=O)c4ccccc4Cl)c(C(=O)O)c3)CC2)c1C returned Choline anaer gr inactive.
CC(C)Cn1cnc2nc(CSc3ccccc3NC(=O)Nc3ccc(F)cc3F)cc(=O)n21 was read as Choline anaer gr inactive.
`O=C(Nc1ccccc1)N1CCN(Cc2cc(=O)n3nc(-c4ccccc4Cl)sc3n2)CC1` gave Choline anaer gr inactive.
CCCCC[C@H](O)/C=C/[C@@H]1[C@@H](C/C=C/CCCC(=O)O)[C@H](O)C[C@H]1O was read as Choline anaer gr inactive.
For O=C(C1CCN(c2ncnc3c2oc2ccccc23)CC1)N1CCOCC1 the results were Choline anaer gr inactive.
`O=C(CSc1nnc(-c2ccncc2)o1)Nc1ccc2c(c1)OCO2` gave Choline anaer gr active.
`OC[C@H]1O[C@H](O[C@H]2[C@H](O)[C@@H](O)[C@H](O)O[C@@H]2CO)[C@H](O)[C@@H](O)[C@@H]1O` gave Choline anaer gr inactive.
For COc1ccc(F)cc1S(=O)(=O)N(C)CC1(C)CCOCC1 the results were Choline anaer gr inactive.
For CC1CCN(Cc2cc(=O)n3[nH]c(-c4ccc(C(C)(C)C)cc4)nc3n2)CC1 the results were Choline anaer gr inactive.
